The nature of assay [1]: inhibitors of TNFa-induced NFkB p65 translocation, primary screen, imaging, HUVEC, MLSMR starter and 10KST1 sets (AID 438;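 active = inhibition above 20% together with a positive visual image hit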;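 note: compound added about 3h40 before a 20 min TNFalpha stimulation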;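 for inhibition: signal is the nuclear over cytoplasmic p65 intensity ratio per well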). The settings on record: HUVEC TNFa-induced p65 nuclear translocation; cell count: measured here: nuclei count (cytotoxicity indicator), at 2.08 µM; inhibition: at 2 µM, stronger effect = higher value, 0% TNFa-plus-vehicle, 100% no-TNFa wells.
A short description of assay [2]: inhibitors of mutant huntingtin aggregation, primary screen, imaging, exon1htt(103Q)mCFP cells, high-content imaging (AID 483;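 active = visual image review flags a hit and inhibition of aggregation exceeds 20%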;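 note: compound exposure lasted 3 days before fixation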;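 for nuclei count: percent of the per-plate median nuclei count of sample wells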). Conditions: exon1htt(103Q)mCFP cell line, aggregate imaging, at 2 µM; inhibition of aggregation: stronger effect = higher value; nuclei count: measured here: cell count, toxicity.
The nature of assay [3]: inhibitors of E-selectin induction by TNFa, primary screen, imaging, HUVEC, immunofluorescence, MLSMR starter and 10KST1 sets (AID 487;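 active = visually confirmed hit in the image check and inhibition above 20%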;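 for inhibition: signal is fraction of cell area covered by stained E-selectin grains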;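 for nuclei count: 100% = median nuclei count of all wells on the same plate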). The settings on record: HUVEC TNFalpha-induced E-selectin immunofluorescence imaging, at 2 µM; inhibition: stronger effect = higher value; nuclei count: measured here: cell number, toxicity.
Assay [4] in a line: DUSP6 inhibitors restoring Erk phosphorylation by chemical complementation, primary imaging in DUSP6-transfected HeLa (AID 609;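 active = compounds giving at least 50% inhibition in the cell-based MKP-3 phosphatase rescue imaging test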;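 for inhibition: phospho-Erk level distribution per well compared with pooled transfected vehicle control wells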). Conditions: HeLa MKP-3 transfected, phospho-Erk imaging KS statistic, at 10 µM, cells stimulated with TPA for 15 min.
Assay [5] deals with Dual specificity protein phosphatase 6 (Homo sapiens) (UniProt Q16828). The description is as above. The settings on record: HeLa MKP-3 transfected, phospho-Erk imaging KS statistic; at 10 µM; stronger effect = higher value; cells stimulated with TPA for 15 min.
The target of assay [6] is Voltage-gated potassium channel subunit beta-2 (Rattus norvegicus) (UniProt P62483). The experiment in a line: KvBeta enzyme negative modulators, primary screen, biochemical, NADPH fluorescence (AID 622;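 active = fluorescence slope higher than the sample average by over 3 SD, cut at about -0.22 in these data, passing the limit was not always enough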;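 note: slope of raw intensity against log time taken from 70 to 1610 s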). The settings on record: recombinant KvBeta, 4-cyanobenzaldehyde reduction, at 10 µM, stronger effect = higher value.
The target is the same in assay [7]. The assay is described as follows: KvBeta positive modulators, primary screen, biochemical, NADPH fluorescence (AID 623;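 active = NADPH fluorescence slope more negative than the mean of all samples by about 3 SD, 99.7% confidence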;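 note: fluorescence intensity change per second fitted from 20 to 320 s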). The settings on record: Recombinant KvBeta, NADPH fluorescence decrease slope, 10 min; at 10 µM; stronger effect = lower value.
Assay [8] concerns the target Alpha-2C adrenergic receptor (Homo sapiens) (UniProt P18825). The experiment in a line: modulators of alpha2C/GIRK thallium flux, primary screen, cell-based, HEK293 alpha2C/GIRK1/2 (AID 624;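 active = fluorescence slope after compound addition differing from the mean of all screened samples at 99.7% confidence, in either direction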;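 note: slope of fluorescence ratio to pre-addition baseline per second over 15 to 24 s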). Conditions: thallium flux BTC fluorescence, at 10 µM, actives lie on both sides.
A short description of assay [9]: inhibitors of larval lipid processing in zebrafish, primary screen, whole organism, PED6 fluorescence, gall bladder and intestine (AID 686;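 active = a full or partial loss of lipid-probe fluorescence in the fish gall bladder, intestine or both, judged by eye; inactive = no fluorescence loss, or compound toxic to the fish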;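 note: larvae 5 to 7 days old with five fish per well; signal comes from phospholipase A2 cleavage of quenched PED6 carried via bile; overnight exposure to compound and PED6 before scoring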). Conditions: Zebrafish larvae PED6 lipid processing, fluorescence scoring; screened at 20 µM (by protocol).
The nature of assay [10]: inhibitors of Chlamydomonas gravitaxis, primary screen, whole organism, Chlamydomonas reinhardtii, WT vs cilia-less mutant, absorbance, 96-well (AID 463189).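 Note: 0% = wild type cc124 cells in DMSO and 100% = ciliumless bld1 mutant cells.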 The settings on record: OD600 absorbance, 2 days, at 10 µM, stronger effect = higher value.
A short description of assay [11]: inhibitors of Sendai virus-induced IRF3 signaling, primary screen, TLR/RLR signaling modifier project, cell-based, Sendai virus stimulus, luciferase, 10K MLSCN set (AID 602276;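 active = inhibition at or above 50% at 10 µM; inactive = inhibition below 50%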;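 note: firefly luciferase from ISG56 promoter only with Renilla not read in this screen; 0% = Sendai virus plus DMSO and 100% = medium plus DMSO without virus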). Conditions: HEK293 RL24 IRF3 luciferase reporter, at 10 µM, stronger effect = higher value.
Assay [12] can be described thus: inhibitors of poly I:C-induced TLR3 signaling, primary screen, cell-based, poly I:C stimulus, luciferase, 10K MLSCN set (AID 602277;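 active = inhibition of the reporter signal at or above 50%; inactive = inhibition below 50%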). The settings on record: HEK293-TLR3 RL24 IRF3 luciferase reporter, at 10 µM, stronger effect = higher value.
[13] abbreviates: measured here: cell density z-score.
Where [14] appears, read: measured here: nuclear c-Myc green intensity z-score.
Setting [15] is: measured here: nuclear pErk red intensity z-score, stronger effect = higher value.

Several values for one entry are separate records, joined by “and”; a condition that tells them apart may be missing. Equal entries are not always repeated. Activity calls are given as the source filed them.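 Rule for the calls, unless noted: active = inhibition at or above 50% relative to wild type and mutant plate controls; inactive = inhibition below 50%.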

Dual specificity protein phosphatase 6 (Homo sapiens), sequence (Q16828 whole entry, looked up): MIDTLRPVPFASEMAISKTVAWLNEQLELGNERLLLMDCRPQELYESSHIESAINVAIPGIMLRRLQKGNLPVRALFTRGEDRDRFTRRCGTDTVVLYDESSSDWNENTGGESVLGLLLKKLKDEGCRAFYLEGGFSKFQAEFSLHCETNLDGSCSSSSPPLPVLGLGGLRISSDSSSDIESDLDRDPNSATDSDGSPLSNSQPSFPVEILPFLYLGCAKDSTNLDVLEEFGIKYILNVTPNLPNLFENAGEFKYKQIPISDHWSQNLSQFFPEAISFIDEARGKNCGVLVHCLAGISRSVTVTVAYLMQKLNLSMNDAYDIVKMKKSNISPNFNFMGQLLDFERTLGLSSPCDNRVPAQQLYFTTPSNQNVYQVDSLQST
Alpha-2C adrenergic receptor (Homo sapiens), sequence (P18825 whole entry, looked up): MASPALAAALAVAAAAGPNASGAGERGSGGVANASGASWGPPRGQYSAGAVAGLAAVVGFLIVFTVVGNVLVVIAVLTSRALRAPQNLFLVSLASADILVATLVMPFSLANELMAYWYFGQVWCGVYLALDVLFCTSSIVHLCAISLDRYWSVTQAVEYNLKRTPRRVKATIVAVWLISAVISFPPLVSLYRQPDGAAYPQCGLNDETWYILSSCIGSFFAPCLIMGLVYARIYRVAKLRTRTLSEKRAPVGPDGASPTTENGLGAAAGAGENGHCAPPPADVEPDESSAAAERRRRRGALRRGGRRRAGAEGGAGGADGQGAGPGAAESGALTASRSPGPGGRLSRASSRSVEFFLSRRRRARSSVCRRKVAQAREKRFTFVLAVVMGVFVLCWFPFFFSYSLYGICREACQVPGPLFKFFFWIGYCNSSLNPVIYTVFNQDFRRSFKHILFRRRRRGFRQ
Voltage-gated potassium channel subunit beta-2 (Rattus norvegicus), sequence (P62483 whole entry, looked up): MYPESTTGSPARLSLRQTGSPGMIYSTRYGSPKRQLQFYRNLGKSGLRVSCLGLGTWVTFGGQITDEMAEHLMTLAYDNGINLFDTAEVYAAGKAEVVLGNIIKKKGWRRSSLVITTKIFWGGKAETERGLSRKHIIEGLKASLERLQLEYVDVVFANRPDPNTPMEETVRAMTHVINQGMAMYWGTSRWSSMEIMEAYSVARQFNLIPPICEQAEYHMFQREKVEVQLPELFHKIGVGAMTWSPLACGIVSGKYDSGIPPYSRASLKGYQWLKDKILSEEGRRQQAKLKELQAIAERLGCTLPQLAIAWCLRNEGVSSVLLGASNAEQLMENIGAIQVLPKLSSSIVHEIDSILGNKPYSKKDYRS

`CC(C)C[C@H](NC(=O)[C@@H]1O[C@H]1C(=O)O)C(=O)NCCCCN=C(N)N`: the cell count in assay [1] stood at 565. Moreover, the inhibition in [1] is 1.2% (inactive); in [3], -70.2% (inactive); in assay [5] it was 3.45% (inactive); in assay [10] it was 9.72% (inactive); in [11], 13.8% (inactive); in assay [12] it was 45.3% (inactive). Also, the inhibition of aggregation in assay [2] was 14.2% (inactive). Further, the nuclei count in assay [2] is 93.3%; in assay [3], 120%. Moreover, the figures for the z-score in assay [4] (setting [13]), in assay [4] (setting [14]) and in assay [4] (setting [15]) were 0.0952, -0.437 and 0.847, respectively. The fluorescence slope in [6] is -0.492 (inactive). The NADPH fluorescence slope in assay [7] is -4.3e-05 (inactive). The slope in assay [8] was 0.00515 (inactive). Besides, the molecule was called inactive in assay [9].
Take `N#CC(C(=O)Nc1ccc(Cl)c(Cl)c1)=C1Nc2ccccc2N1`: the cell count in assay [1] was 445. Further, the inhibition was -0.2% (inactive) in [1]; -124% (inactive) in [3]; -1.75% (inactive) in assay [5]; -6.51% (inactive) in assay [10]; 12.6% (inactive) in assay [11]; 15.9% (inactive) in assay [12]. For the same molecule, the inhibition of aggregation in [2] was 13.2% (inactive). For the same molecule, the nuclei count in assay [2] amounted to 98.9%; in [3] it was 136%. The z-score in assay [4] (setting [13]) stood at 0.726; in assay [4] (setting [14]), 1.14; in assay [4] (setting [15]), 0.693. Further, the fluorescence slope in assay [6] is -0.351 (inactive). For the same molecule, the NADPH fluorescence slope in assay [7] was -8.3e-07 (inactive). Further, in assay [8], the slope was 0.00591 (inactive). For the same molecule, the outcome in assay [9] was inactive.
Turning to `CCC(NC(C)C)C(O)c1ccc(O)c(O)c1` (stereo not given), in assay [1], the cell count was 661. For the same molecule, the inhibition in [1] was -7.3% (inactive); in assay [3] it was -51.9% (inactive); in assay [5], 7.39% (inactive); in assay [10], 14.5% (inactive) and 0.657% (inactive); in [11] it was 13.9% (inactive); in assay [12] it was 39.3% (inactive). In assay [2], the inhibition of aggregation was 1% (inactive). For the same molecule, the nuclei count came to 109% in assay [2] and 117% in assay [3]. Moreover, the z-score in assay [4] (setting [13]) was -1.1; in assay [4] (setting [14]), -0.395; in assay [4] (setting [15]), 0.461. For the same molecule, in assay [6], the fluorescence slope was -0.492 (inactive). In [7], the NADPH fluorescence slope was -5.8e-05 (inactive). The slope in assay [8] is 0.00513 (inactive). In assay [9], the outcome was inactive.
Turning to `Clc1ccc(Cl)c(-c2ccc(/C=N/c3ncn[nH]3)o2)c1`, in [1], the cell count is 439. For the same molecule, the inhibition in assay [1] was -0.4% (inactive); in assay [3] it was -127% (inactive); in assay [5] it was -4.27% (inactive); in assay [10], 73.7% (active); in assay [11] it was 13.4% (inactive); in assay [12], 18.3% (inactive). The inhibition of aggregation in [2] is 6.2% (inactive). Moreover, the nuclei count was found to be 104% in assay [2] and 122% in assay [3]. The z-score is -0.606 in [4] (setting [13]), -0.195 in assay [4] (setting [14]) and 1.4 in [4] (setting [15]). Moreover, the fluorescence slope in [6] was -0.438 (inactive). Moreover, the NADPH fluorescence slope in assay [7] was -5.6e-05 (inactive). Moreover, the slope in assay [8] was 0.0057 (inactive). Besides, the outcome in [9] was inactive.
In the case of `O=c1oc2cc(O)ccc2c2oc3cc(O)ccc3c12`, the cell count in assay [1] was found to be 610. In addition, the inhibition is 3.6% (inactive) in assay [1]; -22% (inactive) in [3]; 25.7% (inactive) in assay [5]; 6.48% (inactive) in assay [10]; 12.4% (inactive) in assay [11]; 41.2% (inactive) in assay [12]. Also, the inhibition of aggregation in assay [2] is 11.2% (inactive). In addition, the nuclei count in assay [2] came out at 78.7%; in [3] it was 112%. The figures for the z-score in assay [4] (setting [13]), in assay [4] (setting [14]) and in assay [4] (setting [15]) were 0.528, 1.66 and -1.32, respectively. Further, the fluorescence slope in assay [6] is -0.398 (inactive). In addition, in assay [7], the NADPH fluorescence slope is -1e-05 (inactive). The slope in assay [8] is 0.00469 (inactive). In addition, the molecule was classed as inactive in assay [9].
In the case of `C#CCN(C)Cc1ccccc1`, in assay [1], the cell count is 613. The inhibition in assay [1] is -8.1% (inactive); in assay [3], -105% (inactive); in assay [5] it was 13.3% (inactive); in [10], -8.12% (inactive) and 10.4% (inactive); in assay [11], 18.7% (inactive); in assay [12], 42.3% (inactive). In addition, the inhibition of aggregation in assay [2] is 11.2% (inactive). For the same molecule, the results for the nuclei count in [2] and in [3] were 96.3% and 135%, respectively. Besides, the figures for the z-score in assay [4] (setting [13]), in assay [4] (setting [14]) and in [4] (setting [15]) were 1.46, -0.921 and -1.15, respectively. In assay [6], the fluorescence slope was -0.461 (inactive). Moreover, the NADPH fluorescence slope in assay [7] was -3.5e-05 (inactive). Moreover, the slope in assay [8] was 0.00478 (inactive). For the same molecule, the molecule was called inactive in [9].
As to `CCN1CCN(c2nc3c(C)cccn3c(=O)c2/C=C(\C#N)S(=O)(=O)c2ccccc2)CC1`, in assay [1], the cell count stood at 501. Moreover, the inhibition in assay [1] was -1.7% (inactive); in assay [3], -71.1% (inactive); in assay [5], 3.5% (inactive); in assay [10], 18.9% (inactive); in assay [11], 9.29% (inactive); in [12], 23.8% (inactive). Further, in assay [2], the inhibition of aggregation is -13.4% (inactive). Moreover, the nuclei count in assay [2] came to 108%; in [3], 118%. Further, the z-score in assay [4] (setting [13]) is 0.894; in [4] (setting [14]), -1.58; in assay [4] (setting [15]), 2.23. For the same molecule, the fluorescence slope in assay [6] is -0.517 (inactive). The NADPH fluorescence slope in assay [7] was -1.8e-05 (inactive). Moreover, the slope in assay [8] was 0.00181 (inactive). Further, the molecule was classed as inactive in assay [9].
As to `CC(C)NCC(O)COc1ccc(CCOCC2CC2)cc1` (stereo not given), the cell count in [1] amounted to 564. For the same molecule, the inhibition in [1] is -5.6% (inactive); in assay [3] it was -146% (inactive); in assay [5], 1.48% (inactive); in assay [10], 7.04% (inactive) and 48.4% (inactive); in [11], 12.5% (inactive); in [12], 37.3% (inactive). Also, in assay [2], the inhibition of aggregation was 10.6% (inactive). Further, the nuclei count stood at 102% in assay [2] and 119% in assay [3]. The z-score in [4] (setting [13]) was -0.149; in assay [4] (setting [14]), 0.261; in assay [4] (setting [15]) it was 0.0924. The fluorescence slope in assay [6] is -0.454 (inactive). Moreover, in [7], the NADPH fluorescence slope is -2.4e-05 (inactive). Also, in assay [8], the slope was 0.0053 (inactive). For the same molecule, the molecule was classed as inactive in assay [9].
Regarding `CCCOc1cccc(C2/C(=C(/O)c3ccccc3)C(=O)C(=O)N2CCN(C)C)c1` (stereo not given), in assay [1], the cell count amounted to 511. Further, the inhibition in [1] is -3.9% (inactive); in assay [3] it was -90.6% (inactive); in assay [5], -0.159% (inactive); in assay [10], 30.4% (inactive); in assay [11], 15.1% (inactive); in assay [12], 19.2% (inactive). Besides, in assay [2], the inhibition of aggregation is -5.1% (inactive). The nuclei count in [2] is 109%; in assay [3], 134%. The z-score in [4] (setting [13]) is -0.467; in [4] (setting [14]), 0.337; in [4] (setting [15]) it was 1.7. Also, in assay [6], the fluorescence slope is -0.431 (inactive). Also, the NADPH fluorescence slope in assay [7] is -5.6e-05 (inactive). For the same molecule, the slope in assay [8] was 0.00489 (inactive). For the same molecule, the call in [9] was inactive.
For the molecule `Cc1ccc(/C(O)=C2/C(=O)C(=O)N(Cc3ccco3)C2c2cccs2)cc1` (stereo not given), the cell count in assay [1] came out at 592. The inhibition in assay [1] is -1.5% (inactive); in [3], -40.6% (inactive); in [5], -18.6% (inactive); in assay [10], -4.07% (inactive); in assay [11], -8% (inactive); in [12], 3.2% (inactive). Further, the inhibition of aggregation in assay [2] was -9.7% (inactive). Further, the nuclei count in [2] is 111%; in [3], 136%. The z-score in assay [4] (setting [13]) is -0.164; in assay [4] (setting [14]), 0.546; in assay [4] (setting [15]), 1.58. In addition, the fluorescence slope in assay [6] was -0.497 (inactive). Besides, the NADPH fluorescence slope in assay [7] was -6.4e-05 (inactive). Besides, the slope in [8] was 0.00587 (inactive). Also, the call in assay [9] was inactive.

The values above are taken from PubChem BioAssay.
